# Several values for one entry are separate records, joined by “and”; a condition that tells them apart may be missing. Equal entries are not always repeated. Inconclusive results are not listed. Activity calls are given as the source filed them. Calls follow the shape of the dose curve; as a rule, active = well fitted activation curve with a large enough effect in the repeat runs; inconclusive = weak or mixed curves; inactive = flat fitted curve, though single readings scatter.
# Experiment: A CellTox Green Cytotoxicity Assay to monitor cytotoxicity in HEK293 cells - 16 hour (AID 1224888); also: nearly all actives have a fitted effect of over 35% in size
# Conditions: CellTox Green fluorescence; series mostly up to 76.8 µM; activity change: at the top concentration
# Source text: National Center for Advancing Translational Sciences [NCATS]
# NIH Chemical Genomics Center [NCGC]
# U.S. Environmental Protection Agency [EPA]
# National Institutes of Environmental Health Sciences [NIEHS]
# National Toxicology Program [NTP]
# Cell-based models are critical for drug discovery. Determining the natural cytotoxic effects resulting from test compounds is an essential research activity. A CellTox Green Cytotoxicity Assay to monitor cytotoxicity in real time of continues cell culture during 40 hours of the compound treatment was used to screen Tox21 10K library compounds in Hek293 cells. CellTox Green Cytotoxicity Assay is a nonlytic, homogeneous, biofluorescent method to measure cytotoxicity in cell culture after experimental manipulation. The assay system uses a proprietary asymmetric cyanine dye that is excluded from viable cells but preferentially stains the dead cell's DNA. […] Viable cells produce no appreciable increases in fluorescence. Therefore, the fluorescence signal produced by the binding interaction with dead cell DNA is proportional to cytotoxicity.
# The mixture of Hek293 cell suspension and reagents were dispensed at 600cells/6 ul/well in 1536-well tissue culture treated black solid bottom plates using a Multidrop dispenser. After the assay plates were incubated at a 37 C/5% CO2 incubator for 5 hours, 23 nL of compounds dissolved in DMSO, positive and negative controls was transferred to the assay plate by a pintool work station. The plates were incubated at 37 C for 40 hours. The fluorescence intensity were measured at 0h, 8h, 16h, 24h, 32h and 40h time points using ViewLux plate reader during compound treatment.
# % is scaled to controls: 0 for no effect and ±100 for the full control effect; potency is read from the fitted curve at half-maximal effect.
SMILES,activity change,Potency
CCc1cc(C)cc(CC)c1-c1c(OC(=O)C(C)(C)C)n2n(c1=O)CCOCC2,18.5% (inactive),
CCCCCCCCCBr,0.722% (inactive),
C[C@@H]1O[C@@H](O[C@@H]2C=C3CC[C@@H]4[C@H](CC[C@]5(C)[C@@H](c6ccc(=O)oc6)CC[C@]45O)[C@@]3(C)CC2)[C@H](O)[C@H](O)[C@H]1O,"-7.71% [at 35.3 µM, hits give high values] (inactive)",
COc1ccc([N+](=O)[O-])cc1O,"0.304% [at 35.3 µM, hits give high values] (inactive)",
CCC(C)c1cc([N+](=O)[O-])cc([N+](=O)[O-])c1OC(=O)C=C(C)C (stereo not given),-16.9% (inactive),
Cl/C=C\CCl,28.4% (inactive),
ClC1=C(Cl)C2(Cl)C3C(Cl)C(Cl)CC3C1(Cl)C2(Cl)Cl (stereo not given),,54.8 µM (active)
C[C@]12CC[C@H](O)C[C@H]1CC[C@@H]1[C@@H]2C[C@@H](O)[C@]2(C)[C@@H](C3=CC(=O)OC3)CC[C@]12O,-10.4% (inactive),
CCCCCCCCCCBr,-7.93% (inactive),
N#CCCSCCC#N,0.715% (inactive),
CC(=O)OC1(c2ccccc2)CCN(CCc2ccccc2)CC1,-3.96% (inactive),
CC(=O)c1cc(C(C)(C)C)cc2c1CCC2(C)C,25.8% (inactive),
Oc1ccc(C(=C(Cl)Cl)c2ccc(O)cc2)cc1,12% (inactive),
CC(C)(C)c1cc([N+](=O)[O-])cc(C(C)(C)C)c1O,3.2% (inactive),
O=[N+]([O-])O.O=[N+]([O-])O.[Cd],9.84% (inactive),
C[C@H]1CC[C@@H]2[C@@H](C)[C@H]3[C@H](C[C@H]4[C@@H]5CC=C6CC(O[C@@H]7O[C@H](CO)[C@H](O)[C@H](O[C@@H]8O[C@H](CO)[C@@H](O)[C@H](O)[C@H]8O)[C@H]7O[C@H]7O[C@@H](C)[C@H](O)[C@@H](O)[C@H]7O)CC[C@]6(C)[C@H]5CC[C@]34C)N2C1 (stereo not given in full),,7.14 µM (active)
C[C@@H]1CC[C@@]2(OC1)O[C@H]1[C@@H](O)[C@H]3[C@@H]4CC[C@H]5C[C@@H](O[C@@H]6O[C@H](CO)[C@H](O[C@@H]7O[C@H](CO)[C@@H](O)[C@H](O[C@@H]8OC[C@@H](O)[C@H](O)[C@H]8O)[C@H]7O[C@@H]7O[C@H](CO)[C@@H](O)[C@H](O[C@@H]8O[C@H](CO)[C@@H](O)[C@H](O)[C@H]8O)[C@H]7O)[C@H](O)[C@H]6O)[C@H](O)C[C@]5(C)[C@H]4CC[C@]3(C)[C@H]1[C@@H]2C,,4.63 µM (active)
CC(O)C#N (stereo not given),-1.07% (inactive),
COP(N)(=S)OC,-10.7% (inactive),
ClC1=C(Cl)C2(Cl)C3C(Cl)C=CC3C1(Cl)C2(Cl)Cl (stereo not given),,55.2 µM (active) and 49 µM (active)

SMILES,activity change,Potency
COc1ccc(/C(=C/C(=O)N2CCOCC2)c2ccc(Cl)cc2)cc1OC,-10.8% (inactive),
CCCCCCCCCCCCBr,8.1% (inactive),
Cc1cc(SCc2sc(-c3ccc(C(F)(F)F)c(F)c3)nc2C)ccc1OCC(=O)O,12.8% (inactive),
CCCCCCCCCCCCCC[P+](CCCCCC)(CCCCCC)CCCCCC (tested in a mixture with another compound),,17.4 µM (active)
Nc1ccccc1C(=O)Oc1ccc2ccccc2c1,-8.54% (inactive),
Nc1ccc([N+](=O)[O-])cc1Cl,-0.0608% (inactive),
COc1cccc2c1C(=O)c1c(O)c3c(c(O)c1C2=O)C[C@@](O)(C(=O)CO)CC3OC1CC(N2CCOC(OC)C2)C(O)C(C)O1 (stereo not given in full),"15.9% [at 35.3 µM, hits give high values] (inactive)",
Clc1ccc(-c2ccc(Cl)c(Cl)c2Cl)c(Cl)c1Cl,2.12% (inactive),
CNC(C)Cc1ccc2c(c1)OCO2 (stereo not given),15.5% (inactive),
CC(C)(C)c1ccc(CSc2cnn(C(C)(C)C)c(=O)c2Cl)cc1,1.55% (inactive),
COc1ccc(N)cc1N,,inactive
C=CC(=O)N(C)C,-16% (inactive),
CC(C)CCCCCCCOP(=O)(Oc1ccccc1)Oc1ccccc1,-10.1% (inactive),
c1ccc2cc3c(cc2c1)-c1cccc2cccc-3c12,-1.03% (inactive),
ClC1=C(Cl)[C@]2(Cl)[C@H]3[C@H]([C@H]4C=C[C@H]3C4)[C@@]1(Cl)C2(Cl)Cl,-2.28% (inactive),
CC(C)(C)C(O)/C(=C\c1ccc(Cl)cc1Cl)n1cncn1 (stereo not given),20.6% (inactive),
Cc1c(Cl)c(=O)oc2cc(OP(=O)(OCCCl)OCCCl)ccc12,"2% [at 35.3 µM, hits give high values] (inactive)",
CCOCn1c(-c2ccc(Cl)cc2)c(C#N)c(Br)c1C(F)(F)F,0.0628% (inactive),
NNC(=O)c1ccccc1,-6.98% (inactive),
CCN,11.4% (inactive),

# — PubChem BioAssay (Tox21)
